Results filed as inconclusive are left out. Active and inactive are the calls of the source. Unless noted, calls follow the shape of the dose curve; as a rule, active = well fitted curve in the direction sought with a large enough effect; inconclusive = small, poorly fitted or top-dose-only effect, or another doubt; inactive = no such curve, though single readings can be large; an effect the other way counts as inactive or inconclusive.

The nature of assay [1]: P-glycoprotein substrates identified in KB-3-1 adenocarcinoma cell line, qHTS therapeutic library screen (AID 1346986). Also: nearly all actives have a fitted effect of over 60% in size.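 Also: potency is read from the fitted curve at half-maximal effect; potency is for cytotoxicity meaning loss of cell viability.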 In a few lines: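 Viability by CellTiter-Glo after 72 h compound exposure at 37 degree C, 5% CO2. Cytotoxic call: curve class -1.1 to -2.4, maximum response >50%, AC50 < 10 uM, compared across KB-3-1 and P-gp-overexpressing KB-8-5-11.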
The nature of assay [2]: P-glycoprotein substrates identified in KB-8-5-11 adenocarcinoma cell line, qHTS therapeutic library screen (AID 1346987). Also: nearly all actives have a fitted effect of over 65% in size. Also: potency is read from the fitted curve at half-maximal effect. In a few lines: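 In this qHTS, P-gp-rich KB-8-5-11 cells received library compounds across a concentration range. Viability was quantified by luminescence after 72 h at 37 degree C.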
In general terms: qHTS replaces the single test concentration by a dilution series.

Assay [3] concerns the target Calcium and integrin-binding protein 1 (Homo sapiens) (UniProt Q99828). Kind of assay: Primary qHTS for Identification of Calcium Integrin Binding Protein 1 (CIB1) Competitor (AID 1508620). Also: top concentration of the series differs between compounds; % is scaled to controls: 0 for no effect and ±100 for the full control effect. In a few lines: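 Fluorescence polarization competition: GST-tagged CIB1 (1 uM final) preincubated with compound 15 min at room temperature, then FITC-labelled alphaIIb peptide (100 nM final) added. After 15 min at room temperature, polarization read at Ex 480/Em 540.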

Assay [4] in a line: Primary qHTS for inhibitors of nuclear receptor binding SET domain protein 2 (NSD2) in an isogenic RCH-ACV NSD2 p.E1099K mutant (9B) (AID 1645876). Also: nearly all actives have a fitted effect of over 70% in size. Also: potency is read from the fitted curve at half-maximal effect.
A short description of assay [5]: Primary qHTS for inhibitors of nuclear receptor binding SET domain protein 2 (NSD2) in an RCH-ACV wild type WT cells (2C) (AID 1645877). Also: nearly all actives have a fitted effect of over 70% in size. Also: potency is read from the fitted curve at half-maximal effect.
For assay [6], the target named is Glutathione peroxidase 1 (Homo sapiens) (UniProt P07203). The assay is described as follows: Primary qHTS Assay for Inhibitors of Recombinant Selenoprotein Glutathione Peroxidase 1 (GPX1) (AID 1845191). Also: nearly all actives have a fitted effect of over 65% in size. Also: potency is read from the fitted curve at half-maximal effect. In a few lines:
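GR-coupled readout: NADPH consumption tracked by fluorescence, ex 340/em 450 nm, at t=0 and after 15 min at RT. Final mix 10 nM GPX1, 1 mM GSH, 0.5 mM CHP, 0.5 mM NADPH, 100 nM GR, 0.01% BSA, following 30 min enzyme–compound preincubation.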

The nature of assay [7]: qHTS to identify inhibitors of the type 1 interferon - major histocompatibility complex class I in skeletal muscle: primary screen against the NCATS Mechanism Interrogation Plate v5.0 (MIPE) Libary (AID 1347411).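 Also: plate controls were vehicle for no effect and reference inhibitor for full effect; nearly all actives have a fitted effect of over 65% in size.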 In a few lines: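 HLA-B HiBit myoblasts, dexamethasone-free medium + 4 ng/ml IFN-b, 24 h compound, 11-pt 1:3 from 46 uM final. Readout: Nano-Glo HiBiT lytic luminescence after 10 min lysis, RT.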

Assay [8] in a line: qHTS drug screen for cell cycle checkpoint inhibitors in PARPi-resistant BRCA-mutant ovarian cancer cell lines. (AID 1963452; calls by dose curve). As to conditions: PEO1/OlaR viability, CellTiter-Glo luminescence, 96 h, stronger effect = lower value. In a few lines: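 PEO1, PEO4 and PEO1/OlaR ovarian cancer cells, 600 per well, exposed 96 h at 37C to a dilution series. Viability read by CellTiter-Glo luminescence, normalized to DMSO and empty wells; activity summarized as Z-AUC.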

The target in assay [9] is Phospholipid hydroperoxide glutathione peroxidase GPX4 (Homo sapiens) (UniProt P36969). The assay is described as follows: Primary qHTS Assay for Inhibitors of Recombinant Selenoprotein Glutathione Peroxidase 4 (GPX4) (AID 1845192). Also: % is scaled to controls: 0 for no effect and ±100 for the full control effect; nearly all actives have a fitted effect of over 65% in size. As to conditions: outcome: dose series up to 50 µM unless noted. In a few lines: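 Steps: GPX4 plus compound, 30 min RT; add GR/GSH/NADPH master mix; start with cumene hydroperoxide; read 340/450 nm fluorescence at 0 and 15 min. Finals were 200 nM GPX4, 1 mM GSH, 0.5 mM CHP, 0.5 mM NADPH, 100 nM GR.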

Assay [10] has as its target Cytochrome P450 2D6 (Homo sapiens) (UniProt P10635). Kind of assay: Cytochrome P450 family 2 subfamily D member 6 (CYP2D6) small molecule antagonists: luciferase biochemical (cell-free) qHTS assay (AID 1645840; active = well fitted curve in the direction sought with a large enough effect in the repeat runs; an effect the other way counts as inactive or inconclusive; also: % is scaled to controls: 0 for no effect and ±100 for the full control effect; nearly all actives have a fitted effect of over 55% in size). In a few lines:
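P450-Glo CYP2D6 system: proluciferin substrate converted by enzyme to luciferin, read by luminescence proportional to activity. Enzyme-substrate mix with compound 10 min at room temperature, then NADPH regeneration 1 h before detection reagent.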

Assay [11] has as its target Cytochrome P450 2C9 (Homo sapiens) (UniProt P11712). The assay is described as follows: Cytochrome P450 family 2 subfamily C member 9 (CYP2C9) small molecule antagonists: luciferase biochemical (cell-free) qHTS assay (AID 1645842; active = well fitted curve in the direction sought with a large enough effect in the repeat runs; an effect the other way counts as inactive or inconclusive; also: % is scaled to controls: 0 for no effect and ±100 for the full control effect; nearly all actives have a fitted effect of over 55% in size). In a few lines:
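P450-Glo CYP2C9 system: proluciferin substrate with enzyme in mix containing 0.4% BSA, 10 min at room temperature, then NADPH regeneration solution added and incubated 1 h at 37C. Detection reagent stopped reaction; luminescence read after 20 min as RLU.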

The target of assay [12] is Catechol O-methyltransferase (Homo sapiens) (UniProt P21964). Kind of assay: Confirmatory Screen for Target Class Profiling of Small Molecule Inhibitors of Methyltransferases (AID 1745852; calls by dose curve; also: potency is read from the fitted curve at half-maximal effect; as to activity change, negative = inhibition: % is scaled to controls: 0 for no effect and ±100 for the full control effect). As to conditions: MTase-Glo luminescence, SAH detection, recombinant enzyme; measured here: COMT max response; stronger effect = lower value.
Assay [13] concerns the target Guanidinoacetate N-methyltransferase (Homo sapiens) (UniProt Q14353). The assay is described as above. To be noted: activity change, negative = inhibition: at 57.3 µM (top of the series) unless noted.
The target in assay [14] is Nicotinamide N-methyltransferase (Homo sapiens) (UniProt P40261). The assay is described as above. To be noted: MTase-Glo luminescence, SAH detection, recombinant enzyme; measured here: NNMT max response; stronger effect = lower value.
For assay [15], the target named is Phenylethanolamine N-methyltransferase (Homo sapiens) (UniProt P11086). Described as above. As to conditions: MTase-Glo luminescence, SAH detection, recombinant enzyme; measured here: PNMT max response; stronger effect = lower value.
The mark [16] stands for this setting: measured here: PEO1 parental Z-AUC.

Sequence of Calcium and integrin-binding protein 1 (Homo sapiens) (Q99828 whole entry, looked up): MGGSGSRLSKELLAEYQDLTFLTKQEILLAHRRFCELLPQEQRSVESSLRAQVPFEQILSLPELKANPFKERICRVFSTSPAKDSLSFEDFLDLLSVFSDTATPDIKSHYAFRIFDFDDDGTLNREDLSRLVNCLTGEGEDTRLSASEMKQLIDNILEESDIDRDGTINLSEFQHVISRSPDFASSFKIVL
Sequence of Glutathione peroxidase 1 (Homo sapiens) (P07203 whole entry, looked up): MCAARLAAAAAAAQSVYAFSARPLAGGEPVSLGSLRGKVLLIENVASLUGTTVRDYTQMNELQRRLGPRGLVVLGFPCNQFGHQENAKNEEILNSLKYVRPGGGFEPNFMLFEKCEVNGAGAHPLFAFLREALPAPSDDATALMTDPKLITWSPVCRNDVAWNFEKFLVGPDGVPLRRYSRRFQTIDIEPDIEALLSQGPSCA
Sequence of Nicotinamide N-methyltransferase (Homo sapiens) (P40261 whole entry, looked up): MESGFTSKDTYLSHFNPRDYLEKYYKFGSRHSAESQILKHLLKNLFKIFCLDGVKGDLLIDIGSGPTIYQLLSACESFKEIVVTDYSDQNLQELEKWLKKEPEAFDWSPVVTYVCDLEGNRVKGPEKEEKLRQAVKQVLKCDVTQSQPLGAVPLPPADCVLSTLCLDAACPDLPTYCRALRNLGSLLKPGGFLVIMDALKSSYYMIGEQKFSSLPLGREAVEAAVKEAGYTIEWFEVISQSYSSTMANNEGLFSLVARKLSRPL
Sequence of Catechol O-methyltransferase (Homo sapiens) (P21964 whole entry, looked up): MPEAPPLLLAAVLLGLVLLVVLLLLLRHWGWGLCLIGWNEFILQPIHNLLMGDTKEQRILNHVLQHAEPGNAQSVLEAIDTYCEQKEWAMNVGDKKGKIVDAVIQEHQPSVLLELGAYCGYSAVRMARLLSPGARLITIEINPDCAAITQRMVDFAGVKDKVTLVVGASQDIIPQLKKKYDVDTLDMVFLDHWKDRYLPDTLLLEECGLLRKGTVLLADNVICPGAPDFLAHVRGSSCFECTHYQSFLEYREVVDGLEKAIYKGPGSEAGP
Sequence of Phenylethanolamine N-methyltransferase (Homo sapiens) (P11086 whole entry, looked up): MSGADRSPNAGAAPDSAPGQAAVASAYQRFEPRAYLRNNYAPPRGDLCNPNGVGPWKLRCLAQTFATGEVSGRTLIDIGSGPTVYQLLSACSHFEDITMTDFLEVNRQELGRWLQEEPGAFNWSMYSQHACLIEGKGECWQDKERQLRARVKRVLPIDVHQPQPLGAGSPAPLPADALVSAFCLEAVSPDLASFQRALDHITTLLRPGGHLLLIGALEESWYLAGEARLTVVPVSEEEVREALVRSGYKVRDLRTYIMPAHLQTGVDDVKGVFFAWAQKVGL
Sequence of Cytochrome P450 2C9 (Homo sapiens) (P11712 whole entry, looked up): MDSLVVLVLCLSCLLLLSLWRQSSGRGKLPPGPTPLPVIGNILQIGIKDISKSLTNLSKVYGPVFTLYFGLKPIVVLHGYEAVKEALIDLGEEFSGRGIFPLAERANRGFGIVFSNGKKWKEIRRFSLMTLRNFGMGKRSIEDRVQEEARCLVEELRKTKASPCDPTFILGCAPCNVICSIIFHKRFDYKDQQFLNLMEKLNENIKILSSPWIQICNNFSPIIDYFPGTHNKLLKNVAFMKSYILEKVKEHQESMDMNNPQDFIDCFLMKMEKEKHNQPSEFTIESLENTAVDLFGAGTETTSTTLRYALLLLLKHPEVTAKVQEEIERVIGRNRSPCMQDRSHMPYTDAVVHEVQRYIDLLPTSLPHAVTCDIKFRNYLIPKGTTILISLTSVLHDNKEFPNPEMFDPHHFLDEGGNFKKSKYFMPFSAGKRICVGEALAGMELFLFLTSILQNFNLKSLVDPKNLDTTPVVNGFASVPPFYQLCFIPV
Sequence of Cytochrome P450 2D6 (Homo sapiens) (P10635 whole entry, looked up): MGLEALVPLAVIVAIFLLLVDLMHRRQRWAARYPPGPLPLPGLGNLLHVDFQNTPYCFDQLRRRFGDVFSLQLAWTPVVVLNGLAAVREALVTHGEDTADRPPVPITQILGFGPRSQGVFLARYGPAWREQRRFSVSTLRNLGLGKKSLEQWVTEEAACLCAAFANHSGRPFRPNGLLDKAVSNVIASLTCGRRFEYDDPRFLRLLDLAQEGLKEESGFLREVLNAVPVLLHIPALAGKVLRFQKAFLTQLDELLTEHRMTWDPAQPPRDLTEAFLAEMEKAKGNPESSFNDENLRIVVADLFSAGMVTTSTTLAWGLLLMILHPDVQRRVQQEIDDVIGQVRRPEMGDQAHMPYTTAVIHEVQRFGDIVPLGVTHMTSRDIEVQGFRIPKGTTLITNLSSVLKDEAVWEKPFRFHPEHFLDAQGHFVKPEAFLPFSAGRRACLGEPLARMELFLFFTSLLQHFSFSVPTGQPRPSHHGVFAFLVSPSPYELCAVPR
Sequence of Phospholipid hydroperoxide glutathione peroxidase GPX4 (Homo sapiens) (P36969 whole entry, looked up): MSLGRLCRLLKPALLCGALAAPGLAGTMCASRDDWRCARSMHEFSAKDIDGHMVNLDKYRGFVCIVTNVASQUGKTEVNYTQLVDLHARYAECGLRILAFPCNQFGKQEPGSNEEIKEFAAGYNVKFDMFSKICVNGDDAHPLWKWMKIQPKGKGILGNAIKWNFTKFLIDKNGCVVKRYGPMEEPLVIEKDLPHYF

Turning to `O=C1CCCC2=C1C(c1ccccc1Br)N=C(Nc1nc3ccccc3o1)N2` (stereo not drawn), the Potency result in assay [1], in assay [2], in assay [4], in assay [5] and in assay [6] was “inactive” each time. In addition, in [3], the outcome was “inactive”.

Take `O=C1CCCC2=C1C(c1ccncc1Br)N=C(Nc1nc3ccccc3o1)N2` (stereo not drawn): the Potency result in assay [1], in assay [2] and in assay [6] was “inactive” in each case. In addition, in [3], the outcome is “inactive”.

`O=C(NOCCO)c1ccc2cncn2c1Nc1ccc(I)cc1F`: the Potency entry in assay [1], in assay [2], in assay [7] and in [6] was “inactive” each time. Also, the Z-AUC in assay [8] was 1.17 (inactive); in assay [8] (setting [16]), 0.484; in assay [8] (measured here: PEO4 Z-AUC) it was 0.455.

For the molecule `CC(N)C1CCC(C(=O)Nc2ccncc2)CC1` (stereo not drawn), the Potency result in [1], in assay [2], in [4] and in [5] was “inactive” in each case.

Turning to `C#Cc1cccc(Nc2ncnc3cc4c(cc23)OCCOCCOCCO4)c1`, the Potency result in assay [1], in [2], in assay [7], in [5], in assay [6] and in assay [9] was “inactive” each time. The results for the Z-AUC in assay [8], in assay [8] (setting [16]) and in assay [8] (measured here: PEO4 Z-AUC) were 0.644 (inactive), 0.664 and 0.297, respectively.

`Cc1ccc(NS(=O)(=O)c2cc3c(cc2NCCO)NC(=O)CC3)cc1C`: the Potency entry in assay [1], in [2], in assay [4] and in assay [6] was “inactive” in each case. Moreover, the outcome in assay [3] was “inactive”.

`C[C@@H]1N=C(N)NC(N(C)C)=N1`: the Potency result in assay [1], in assay [2], in [7], in assay [4], in assay [5] and in assay [6] was “inactive” in each case. Besides, the Z-AUC in [8] was 1.33 (inactive); in [8] (setting [16]) it was 1.06; in [8] (measured here: PEO4 Z-AUC), 1.03.

Regarding `Cc1[nH]c(/C=C2\C(=O)Nc3ccccc32)c(C)c1CCC(=O)O`, the Potency result in assay [1], in assay [2], in [10], in [11], in assay [4] and in assay [5] was “inactive” each time. Besides, the Potency entry in assay [6] is “inactive”. The Z-AUC in assay [8] was 0.922 (inactive); in assay [8] (setting [16]), 0.668; in [8] (measured here: PEO4 Z-AUC), 0.162.

On to `CCn1c(=O)c2cc(C(N)=O)c(N)nc2n(C2CC2)c1=O`, for which the Potency entry in [1], in [2], in assay [4] and in [5] was “inactive” in each case.

Consider `O=C1NC(=O)C(c2c[nH]c3ccccc23)=C1c1c[nH]c2ccccc12`, for which the Potency result in [1], in [2] and in assay [6] was “inactive” in each case. In addition, the Potency in assay [4] was 18.6 µM (active); in assay [5], 20.9 µM (active); in assay [13] it was 30.6 µM (active). Besides, the activity was -38.2% in assay [12], -39.6% in assay [14] and -46.7% in assay [15]. The Z-AUC is 1.34 (inactive) in assay [8], 0.607 in [8] (setting [16]) and 0.134 in assay [8] (measured here: PEO4 Z-AUC).

`CS(=O)(=O)c1ccc([C@@H](C[C@H]2CCC(=O)C2)C(=O)Nc2cnccn2)cc1Cl`: the Potency result in [1], in assay [2], in assay [4], in assay [5] and in assay [6] was “inactive” each time.

As to `CC1=CC(=O)C(C(C)C)=CC1=O`, the Potency result in assay [1], in assay [2] and in assay [6] was “inactive” throughout. In addition, the results for the Potency in [4] and in [5] were 14.6 µM (active) and 6.51 µM (active), respectively.

For `CN1CCC(c2c(O)cc(O)c3c(=O)cc(-c4ccccc4Cl)oc23)C(O)C1` (stereo not drawn), the Potency in assay [1] is 0.231 µM (active); in [2], 0.517 µM (active); in assay [4], 0.291 µM (active); in assay [5], 0.259 µM (active).

Turning to `Oc1cc(CNC(=S)/C=C/c2cc(O)c(O)c(Br)c2)cc(O)c1O`, the Potency in assay [1] is 7.31 µM (active); in [2], 7.31 µM (active); in assay [4] it was 1.16 µM (active); in [5], 1.03 µM (active); in assay [6], 8.06 µM (active). In addition, the activity is -46.2% in assay [12], -0.986% in assay [14] and -0.984% in assay [15]. Further, in [13], the activity change, negative = inhibition is -4.79%.

Consider `Cc1ccc(OCCSc2ncccn2)c(Br)c1`, for which the Potency entry in assay [1], in [2], in assay [4], in [5] and in [6] was “inactive” throughout.

Source of the values: PubChem BioAssay (NCATS).
